Assay results as given in PubChem BioAssay AID1159580 (chemical genetic matrix, 2015).
Hit rate of the full screen: of about 5,500 compounds, about 2,000 (36%) were called active. Roughly 18% stayed inconclusive and do not appear here. No stated cut-off is given here; in the data, active means normalized growth mostly below about 0.91 (no sharp cut-off); inconclusive means no clear call, values can overlap the other calls; inactive means mostly above about 0.92. Some of the results follow.

Assay: chemical genetic growth profiling, strain panel (AID 1159580);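 further: tested at 20 µM; growth read once vehicle control cultures reached saturation at 30 °C; 1 = growth at the plate median or of vehicle wells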
Conditions: S. cerevisiae deletion strains, growth OD

Measured: normalized growth

O=C(OC1Cc2c(O)cc(O)cc2OC1c1cc(=O)c(O)c2c(O)c(O)cc(C3Oc4cc(O)cc(O)c4CC3O)c2c1)c1cc(O)c(O)c(O)c1 (stereo not drawn)
active: locus YAL013W, strain DEP1, stronger effect = lower value 0.132 | locus YAL021C, strain ccr4, stronger effect = lower value 0.794 | locus YAL026C, strain drs2, stronger effect = lower value 0.856 | locus YBR009C, strain hhf1, stronger effect = lower value 0.901 | locus YBR023C, strain chs3, stronger effect = lower value 0.87 | locus YBR229C, strain ROT2, stronger effect = lower value 0.766 | locus YBR231C, strain swc5, stronger effect = lower value 0.819 | locus YCL029C, strain bik1, stronger effect = lower value 0.816 | locus YDL035C, strain GPR1, stronger effect = lower value 0.158 | locus YDL074C, strain BRE1, stronger effect = lower value 0.286 | locus YDL101C, strain DUN1, stronger effect = lower value 0.194 | locus YDL192W, strain arf1, stronger effect = lower value 0.747 | locus YDR069C, strain doa4, stronger effect = lower value 0.71 | locus YDR101C, strain arx1, stronger effect = lower value 0.91 | locus YDR137W, strain rgp1, stronger effect = lower value 0.844 | locus YDR150W, strain NUM1, stronger effect = lower value 0.651 | locus YDR162C, strain NBP2, stronger effect = lower value 0.0937 | locus YDR318W, strain mcm21, stronger effect = lower value 0.828 | locus YDR334W, strain swr1, stronger effect = lower value 0.873 | locus YDR388W, stronger effect = lower value 0.888 | locus YDR502C, strain sam2, stronger effect = lower value 0.645 | locus YEL061C, strain CIN8, stronger effect = lower value 0.417 | locus YER111C, strain swi4, stronger effect = lower value 0.885 | locus YER167W, strain BCK2, stronger effect = lower value 0.585 | locus YFR010W, strain ubp6, stronger effect = lower value 0.862 | locus YGL086W, strain mad1, stronger effect = lower value 0.795 | locus YGL173C, strain kem1, stronger effect = lower value 0.81 | locus YGL248W, strain PDE1, stronger effect = lower value 0.345 | locus YGL253W, strain hxk2, stronger effect = lower value 0.887 | locus YGR078C, strain PAC10, stronger effect = lower value 0.704 | locus YGR135W, strain pre9, stronger effect = lower value 0.67 | locus YGR229C, strain SMI1, stronger effect = lower value 0.0876 | locus YGR252W, strain gcn5, stronger effect = lower value 0.56 | locus YHR013C, strain ard1, stronger effect = lower value 0.805 | locus YHR027C, strain rpn1, stronger effect = lower value 0.812 | locus YHR030C, strain SLT2, stronger effect = lower value 0.59 | locus YHR079C, strain IRE1 (second series), stronger effect = lower value 0.864 | locus YHR129C, strain ARP1, stronger effect = lower value 0.536 | locus YHR142W, strain chs7, stronger effect = lower value 0.841 | locus YHR200W, strain rpn10, stronger effect = lower value 0.794 | locus YIL066C, strain RNR3, stronger effect = lower value 0.0947 | locus YIL073C, strain SPO22, stronger effect = lower value 0.159 | locus YJL095W, strain BCK1, stronger effect = lower value 0.154 | locus YJL134W, strain LCB3, stronger effect = lower value 0.732 | locus YJL164C, strain tpk1, stronger effect = lower value 0.868 | locus YJL166W, strain qcr8, stronger effect = lower value 0.883 | locus YJL187C, strain SWE1 (second series), stronger effect = lower value 0.0967 | locus YJR043C, strain POL32, stronger effect = lower value 0.203 | locus YJR075W, strain HOC1, stronger effect = lower value 0.58 | locus YKL190W, strain CNB1, stronger effect = lower value 0.126 | locus YKR001C, strain vps1, stronger effect = lower value 0.688 | locus YLR039C, strain RIC1, stronger effect = lower value 0.17 | locus YLR058C, strain SHM2, stronger effect = lower value 0.183 | locus YLR262C, strain YPT6 (second series), stronger effect = lower value 0.811 | locus YLR262C, strain YPT6, stronger effect = lower value 0.342 | locus YLR268W, strain sec22, stronger effect = lower value 0.609 | locus YLR330W, strain CHS5, stronger effect = lower value 0.708 | locus YLR342W, strain FKS1 (second series), stronger effect = lower value 0.263 | locus YLR357W, strain rsc2, stronger effect = lower value 0.744 | locus YLR371W, strain rom2, stronger effect = lower value 0.711 | locus YLR418C, strain cdc73, stronger effect = lower value 0.356 | locus YML016C, strain PPZ1, stronger effect = lower value 0.0879 | locus YML032C, strain rad52, stronger effect = lower value 0.879 | locus YMR058W, strain fet3, stronger effect = lower value 0.252 | locus YMR223W, strain ubp8, stronger effect = lower value 0.761 | locus YMR231W, strain pep5, stronger effect = lower value 0.866 | locus YMR307W, strain GAS1, stronger effect = lower value 0.339 | locus YNL067W, strain RPL9B, stronger effect = lower value 0.486 | locus YNL128W, strain TEP1, stronger effect = lower value 0.145 | locus YNL153C, strain GIM3, stronger effect = lower value 0.417 | locus YNL209W, strain ssb2, stronger effect = lower value 0.749 | locus YNL233W, strain BNI4, stronger effect = lower value 0.621 | locus YNR052C, strain pop2, stronger effect = lower value 0.648 | locus YOL006C, strain TOP1, stronger effect = lower value 0.139 | locus YOL147C, strain pex11, stronger effect = lower value 0.865 | locus YOR061W, strain CKA2, stronger effect = lower value 0.383 | locus YOR069W, strain VPS5, stronger effect = lower value 0.485 | locus YOR106W, strain vam3, stronger effect = lower value 0.657 | locus YOR136W, strain idh2, stronger effect = lower value 0.906 | locus YOR144C, strain elg1, stronger effect = lower value 0.915 | locus YOR184W, strain ser1, stronger effect = lower value 0.578 | locus YOR270C, strain vph1, stronger effect = lower value 0.638 | locus YOR290C, strain snf2, stronger effect = lower value 0.827 | locus YPL051W, strain arl3, stronger effect = lower value 0.827 | locus YPL241C, strain CIN2, stronger effect = lower value 0.636 | locus YPR167C, strain met16, stronger effect = lower value 0.878 | strain wtn01, stronger effect = lower value 0.667
inactive: locus YAL030W, strain snc1, stronger effect = lower value 0.971 | locus YBL061C, strain skt5, stronger effect = lower value 0.932 | locus YBR021W, strain FUR4, stronger effect = lower value 1.05 | locus YBR171W, strain sec66, stronger effect = lower value 0.972 | locus YBR279W, strain paf1, stronger effect = lower value 0.942 | locus YCL011C, strain gbp2, stronger effect = lower value 0.948 | locus YCL016C, strain dcc1, stronger effect = lower value 0.976 | locus YCL061C, strain MRC1, stronger effect = lower value 0.942 | locus YCL069W, strain vba3, stronger effect = lower value 0.986 | locus YCR088W, strain abp1, stronger effect = lower value 1 | locus YDL005C, strain med2, stronger effect = lower value 0.996 | locus YDL040C, strain nat1, stronger effect = lower value 1 | locus YDL185W, strain tfp1, stronger effect = lower value 0.92 | locus YDR001C, strain nth1, stronger effect = lower value 0.992 | locus YDR159W, strain sac3, stronger effect = lower value 1.06 | locus YDR195W, strain ref2 1.03 | locus YDR297W, strain sur2, stronger effect = lower value 0.966 | locus YDR335W, strain msn5, stronger effect = lower value 0.938 | locus YDR392W, strain spt3, stronger effect = lower value 0.939 | locus YEL003W, strain gim4, stronger effect = lower value 0.946 | locus YEL037C, strain rad23, stronger effect = lower value 0.946 | locus YEL061C, strain CIN8 (second series), stronger effect = lower value 0.992 | locus YER015W, strain faa2, stronger effect = lower value 0.93 | locus YER016W, strain bim1, stronger effect = lower value 0.968 | locus YER110C, stronger effect = lower value 1.01 | locus YER155C, strain BEM2 (second series), stronger effect = lower value 0.927 | locus YER155C, strain BEM2, stronger effect = lower value 0.982 | locus YGL078C, strain dbp3, stronger effect = lower value 1 | locus YGL167C, strain pmr1, stronger effect = lower value 0.969 | locus YGL227W, strain vid30, stronger effect = lower value 1 | locus YGL240W, strain doc1, stronger effect = lower value 1 | locus YHR094C, strain hxt1, stronger effect = lower value 0.982 | locus YIL125W, strain kgd1, stronger effect = lower value 0.995 | locus YIR030C, strain dcg1, stronger effect = lower value 0.956 | locus YJL092W, strain hpr5, stronger effect = lower value 0.992 | locus YJL095W, strain BCK1 (second series), stronger effect = lower value 0.96 | locus YJL115W, strain asf1, stronger effect = lower value 0.986 | locus YJL129C, strain trk1, stronger effect = lower value 1.04 | locus YJL154C, strain vps35, stronger effect = lower value 1 | locus YJL168C, strain set2, stronger effect = lower value 0.954 | locus YJL187C, strain SWE1, stronger effect = lower value 0.95 | locus YKL009W, strain mrt4, stronger effect = lower value 1.02 | locus YKL068W, stronger effect = lower value 0.996 | locus YKL085W, strain MDH1 (second series), stronger effect = lower value 0.994 | locus YKL085W, strain MDH1, stronger effect = lower value 0.994 | locus YKL160W, strain elf1, stronger effect = lower value 0.969 | locus YKR026C, strain gcn3, stronger effect = lower value 0.967 | locus YKR091W, strain srl3, stronger effect = lower value 1 | locus YLL001W, strain dnm1, stronger effect = lower value 0.967 | locus YLL026W, stronger effect = lower value 0.978 | locus YLL041C, strain sdh2, stronger effect = lower value 0.989 | locus YLR027C, strain aat2, stronger effect = lower value 0.955 | locus YLR102C, strain apc9, stronger effect = lower value 0.973 | locus YLR221C, strain rsa3, stronger effect = lower value 0.925 | locus YLR258W, strain gsy2, stronger effect = lower value 0.946 | locus YLR320W, strain mms22, stronger effect = lower value 0.927 | locus YLR342W, strain FKS1, stronger effect = lower value 0.929 | locus YLR370C, strain arc18, stronger effect = lower value 0.916 | locus YLR384C, strain iki3, stronger effect = lower value 0.971 | locus YML120C, strain ndi1, stronger effect = lower value 0.952 | locus YML124C, strain tub3, stronger effect = lower value 0.958 | locus YMR078C, strain ctf18, stronger effect = lower value 0.973 | locus YMR125W, strain sto1, stronger effect = lower value 1.03 | locus YMR129W, stronger effect = lower value 1 | locus YMR205C, strain PFK2, stronger effect = lower value 0.901 | locus YNL071W, strain lat1, stronger effect = lower value 1 | locus YNL248C, strain rpa49, stronger effect = lower value 0.986 | locus YNL250W, strain rad50, stronger effect = lower value 0.99 | locus YNL271C, strain bni1, stronger effect = lower value 0.963 | locus YNL298W, strain CLA4, stronger effect = lower value 1 | locus YNL307C, strain MCK1, stronger effect = lower value 0.93 | locus YNL322C, strain KRE1 (second series), stronger effect = lower value 1.02 | locus YNR049C, strain mso1, stronger effect = lower value 0.997 | locus YOL012C, strain htz1 0.293 | locus YOR001W, strain rrp6, stronger effect = lower value 0.962 | locus YOR070C, strain gyp1, stronger effect = lower value 0.938 | locus YOR080W, strain dia2, stronger effect = lower value 0.966 | locus YOR083W, strain WHI5, stronger effect = lower value 0.937 | locus YOR265W, strain rbl2, stronger effect = lower value 0.969 | locus YOR316C, strain cot1, stronger effect = lower value 0.958 | locus YPL078C, strain atp4, stronger effect = lower value 0.957 | locus YPL106C, strain sse1, stronger effect = lower value 0.872 | locus YPL240C, strain hsp82, stronger effect = lower value 0.97 | locus YPR119W, strain clb2, stronger effect = lower value 0.988 | locus YPR141C, strain kar3, stronger effect = lower value 0.993 | locus YPR163C, strain tif3, stronger effect = lower value 0.969
